This passage reports Inhibition results from ChEMBL document CHEMBL4513152, “CO-ADD screening of Yantai University (China) compounds”.

Entries with a potency or affinity are not part of this list.

One assay deals with Klebsiella pneumoniae. Particulars: Concentration 32 ug.mL-1; ASSAY_TEST Inhibition of Bacterial Growth; detection method Absorption (OD600); MEDIA CAMHB; plate type 384well; NBS; CORNING #3640; time 18 hr.
The next assay concerns Candida albicans. Particulars: 32 ug/mL.
The subject of the next assay is Cryptococcus neoformans. To be noted: Concentration 32 ug.mL-1; ASSAY_TEST Inhibition of Fungal Growth; detection method Resazurin; Absorption (OD600-OD570); plate type 384well; NBS; CORNING #3640. On the technique in general: Resazurin is reduced to fluorescent resorufin, in cell work by metabolically active cells.

Turning to `CC(=O)O[C@H]1C[C@@]2(C)C(C[C@@H](O)C3[C@@]4(C)CC[C@@H](OC(=O)CCC(=O)O)[C@@H](C)C4CC[C@@]32C)/C1=C(\CCC=C(C)C)C(=O)OCc1ccccc1` (some centres not stated), the results for the Inhibition with Klebsiella pneumoniae, in the assay on Candida albicans and in the assay with Cryptococcus neoformans were 31.46%, -1.56% and -100.19%, respectively.
As to `CC(=O)O[C@H]1C[C@@]2(C)C(C[C@@H](O)C3[C@@]4(C)CC[C@@H](OC(=O)CCC(=O)OCCc5ccc(OCCO[N+](=O)[O-])cc5)[C@@H](C)C4CC[C@@]32C)/C1=C(\CCC=C(C)C)C(=O)OCc1ccccc1` (some centres not stated), the Inhibition (as a rule, the relative decrease from the control value, in per cent) in the assay on Klebsiella pneumoniae was 3.49%; in the assay on Candida albicans, -4.49%; with Cryptococcus neoformans it was -89.71%.
For `CC(=O)O[C@H]1C[C@@]2(C)C(C[C@@H](O)C3[C@@]4(C)CC[C@@H](OC(=O)c5ccccc5C(=O)Oc5ccc(CCO[N+](=O)[O-])cc5)[C@@H](C)C4CC[C@@]32C)/C1=C(\CCC=C(C)C)C(=O)OCc1ccccc1` (some centres not stated), in that order: 0.97%, -5.71% and -72.43%.
For the molecule `CC(=O)O[C@H]1C[C@@]2(C)C(CC(=O)C3[C@@]4(C)CC[C@@H](OC(=O)CCCCCO[N+](=O)[O-])[C@@H](C)C4CC[C@@]32C)/C1=C(\CCC=C(C)C)C(=O)OCc1ccccc1` (some centres not stated), the Inhibition is 8.79% in the assay with Klebsiella pneumoniae, -2.93% with Candida albicans and -87.68% in the assay on Cryptococcus neoformans.
On to `CC(=O)O[C@H]1C[C@@]2(C)C(C[C@@H](O)C3[C@@]4(C)CC[C@@H](O)[C@@H](C)C4CC[C@@]32C)/C1=C(\CCC=C(C)C)C(=O)Oc1ccc(CCO[N+](=O)[O-])cc1` (some centres not stated), for which the Inhibition in the assay on Klebsiella pneumoniae is 24.64%; in the assay with Candida albicans, 7.08%; in the assay on Cryptococcus neoformans, -126.19%.
In the case of `CC(=O)O[C@H]1C[C@@]2(C)C(C[C@@H](O)C3[C@@]4(C)CC[C@@H](OC(=O)C(C)N)[C@@H](C)C4CC[C@@]32C)/C1=C(\CCC=C(C)C)C(=O)OCc1ccccc1` (some centres not stated), the figures for the Inhibition with Klebsiella pneumoniae, in the assay with Candida albicans and with Cryptococcus neoformans were 8.77%, 16.1% and 90.52%, respectively.
In the case of `CC(=O)O[C@H]1C[C@@]2(C)C(C[C@@H](O)C3[C@@]4(C)CC[C@@H](OC(=O)c5ccccc5C(=O)Nc5cccc(N)c5)[C@@H](C)C4CC[C@@]32C)/C1=C(\CCC=C(C)C)C(=O)OCc1ccccc1` (some centres not stated), the values for the Inhibition in the assay with Klebsiella pneumoniae, in the assay with Candida albicans and in the assay with Cryptococcus neoformans were 1.34%, 1.55% and -66.02%, respectively.
For the molecule `CC(=O)O[C@H]1C[C@@]2(C)C(CC(=O)C3[C@@]4(C)CCC(=O)[C@@H](C)C4CC[C@@]32C)/C1=C(\CCC=C(C)C)C(=O)OCc1ccccc1` (some centres not stated), the Inhibition is 19.97% in the assay on Klebsiella pneumoniae, 6.47% in the assay on Candida albicans and -73.01% with Cryptococcus neoformans.
`CC(=O)O[C@H]1C[C@@]2(C)C(C[C@@H](O)C3[C@@]4(C)CC[C@@H](O)[C@@H](C)C4CC[C@@]32C)/C1=C(\CCC=C(C)C)C(=O)On1nnc2ccccc21` (some centres not stated): the Inhibition was -4.91% in the assay on Klebsiella pneumoniae, 3.88% in the assay with Candida albicans and -40.31% in the assay on Cryptococcus neoformans.
The like results for `CC(=O)O[C@H]1C[C@@]2(C)C(C[C@@H](O)C3[C@@]4(C)CC[C@@H](O)[C@@H](C)C4CC[C@@]32C)/C1=C(\CCC=C(C)C)C(=O)OCc1ccccc1` (some centres not stated) were, in that order, 15.54%, -0.49% and -62.82%.
As to `CC(=O)O[C@H]1C[C@@]2(C)C(CC(=O)C3[C@@]4(C)CC[C@@H](OC(=O)CCCCO[N+](=O)[O-])[C@@H](C)C4CC[C@@]32C)/C1=C(\CCC=C(C)C)C(=O)OCc1ccccc1` (some centres not stated), the Inhibition was 10.79% in the assay on Klebsiella pneumoniae, -1.47% in the assay on Candida albicans and -85.18% with Cryptococcus neoformans.
Regarding `CC(=O)O[C@H]1C[C@@]2(C)C(C[C@@H](O)C3[C@@]4(C)CC[C@@H](OC(=O)c5ccccc5C(=O)OCCc5ccc(OCCO[N+](=O)[O-])cc5)[C@@H](C)C4CC[C@@]32C)/C1=C(\CCC=C(C)C)C(=O)OCc1ccccc1` (some centres not stated), the Inhibition is 4.99% with Klebsiella pneumoniae, -0.23% in the assay with Candida albicans and -57.39% with Cryptococcus neoformans.
Consider `CC(=O)O[C@H]1C[C@@]2(C)C(C[C@@H](O)C3[C@@]4(C)CC[C@@H](OC(=O)CCCCO[N+](=O)[O-])[C@@H](C)C4CC[C@@]32C)/C1=C(\CCC=C(C)C)C(=O)OCc1ccccc1` (some centres not stated), for which the Inhibition in the assay on Klebsiella pneumoniae is 6.42%; in the assay on Candida albicans, -3.76%; in the assay on Cryptococcus neoformans it was -91.73%.
For `CC(=O)O[C@H]1C[C@@]2(C)C(C[C@@H](O)C3[C@@]4(C)CC[C@@H](OC(=O)CCCCCO[N+](=O)[O-])[C@@H](C)C4CC[C@@]32C)/C1=C(\CCC=C(C)C)C(=O)OCc1ccccc1` (some centres not stated), in that order: -0.98%, -2.51% and -81.56%.
For `CC(=O)O[C@H]1C[C@@]2(C)C(C[C@@H](O)C3[C@@]4(C)CC[C@@H](OC(=O)C(N)C(C)C)[C@@H](C)C4CC[C@@]32C)/C1=C(\CCC=C(C)C)C(=O)OCc1ccccc1` (some centres not stated), in that order: 18.28%, 14.4% and 88.23%.
With `CC(=O)O[C@H]1C[C@@]2(C)C(C[C@@H](O)C3[C@@]4(C)CC[C@@H](OC(=O)CCC(=O)Oc5ccc(CCO[N+](=O)[O-])cc5)[C@@H](C)C4CC[C@@]32C)/C1=C(\CCC=C(C)C)C(=O)OCc1ccccc1` (some centres not stated), the Inhibition in the assay with Klebsiella pneumoniae is -3.54%; in the assay on Candida albicans, -8.49%; in the assay with Cryptococcus neoformans, -78.97%.
For `CC(=O)O[C@H]1C[C@@]2(C)C(C[C@@H](O)C3[C@@]4(C)CC[C@@H](OC(=O)C(N)CC(C)C)[C@@H](C)C4CC[C@@]32C)/C1=C(\CCC=C(C)C)C(=O)OCc1ccccc1` (some centres not stated), in that order: 5.15%, 2.67% and -45.25%.
The like results for `CC(=O)O[C@H]1C[C@@]2(C)C(C[C@@H](O)C3[C@@]4(C)CC[C@@H](OC(=O)c5ccccc5C(=O)Nc5ccc(N)cc5)[C@@H](C)C4CC[C@@]32C)/C1=C(\CCC=C(C)C)C(=O)OCc1ccccc1` (some centres not stated) were, in that order, 5.38%, 25% and -105.92%.
Regarding `CC(=O)O[C@H]1C[C@@]2(C)C(C[C@@H](O)C3[C@@]4(C)CC[C@@H](OC(=O)CO[N+](=O)[O-])[C@@H](C)C4CC[C@@]32C)/C1=C(\CCC=C(C)C)C(=O)OCc1ccccc1` (some centres not stated), the Inhibition with Klebsiella pneumoniae was 17.67%; with Candida albicans, 0.87%; in the assay on Cryptococcus neoformans, -43.62%.
